The results in this text go back to the OligoGym collection.
Further: reference of the scale not given here.

The target in one assay is C13orf33. The assay can be described thus: pooled miR-30 sensor sort-seq; sequence = guide strand. The note with it: shRNA.
On to TACCTCTTGATGTAGCTGCTGA, for which the sensor-assay potency score (higher = more potent) amounted to 0.0733. TCTATCTGTCTTCTTATCTTGG gave a sensor-assay potency score (higher = more potent) of -0.385.

As for TTAATAAAGAACAACATTGGTT, the sensor-assay potency score (higher = more potent) was -0.331. TAATAAAGAACAACATTGGTTT returned a sensor-assay potency score (higher = more potent) of -0.342. On to TTGCTCAATATAGTTTCCCTGT, for which the sensor-assay potency score (higher = more potent) is -0.333. Sequence TAACTTAATCGTCTCCTTCTTT displayed a sensor-assay potency score (higher = more potent) of -0.331. On to TAATCGTCTCCTTCTTTTCTGG, for which the sensor-assay potency score (higher = more potent) is -0.326.

The target in another assay is C14orf105. The assay is described as above. The note with it: shRNA.
Regarding TTGCTTTGTGCATTGTCCTGGC, the sensor-assay potency score (higher = more potent) was determined as 0.239. TTTCTTTTCTAGTACCTGCTTT came in with a sensor-assay potency score (higher = more potent) of -0.0807.

For TTGAATGCAAAGTCCACACGGC, the sensor-assay potency score (higher = more potent) amounted to 0.351. For TTCTTTTCTAGTACCTGCTTTG, the sensor-assay potency score (higher = more potent) was -0.834. TTTGCTTTGTGCATTGTCCTGG: the sensor-assay potency score (higher = more potent) is 0.729. In turn, TTTGCTTATTAATTCTTGCCTC had a sensor-assay potency score (higher = more potent) of 0.114. In turn, TTGCTTATTAATTCTTGCCTCT came in with a sensor-assay potency score (higher = more potent) of -0.134. With TTAATAATACTTGTTTCTCTGT, the sensor-assay potency score (higher = more potent) is -0.864. On to TTTTCTTTAACTCCATTTGGGC, for which the sensor-assay potency score (higher = more potent) is -0.637. TTCCATACCAGTTTTCTTGTAA had a sensor-assay potency score (higher = more potent) of 0.252. Take TTCCTGAAGTAATTACTCGTGG: the sensor-assay potency score (higher = more potent) is -0.0565. Consider TTTCTAGTACCTGCTTTGCTTT, for which the sensor-assay potency score (higher = more potent) is -0.906.
